Laboratory results as given in the supplement of paper PMC9844399.
Counter-ions that a name gives are not always drawn. Values without a mark were called inactive.

system: HeLa; assay: MALAT1 nuclear FISH intensity, robust Z-score vs DMSO; higher = more nuclear MALAT1 lncRNA, active = -3 or less; conditions: 10 µM; 6 h
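Note: High-content confocal imaging of branched-DNA amplified FISH in 384-well plates, Hoechst-defined nuclei, score is well value minus plate DMSO median over DMSO robust SD, four wells per compound.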

| Compound | MALAT1 nuclear FISH intensity |
| --- | --- |
| O=C1O[C@H]([C@@H](O)CO)C(O)=C1O [L-Ascorbic Acid] | -1.69 |
| CCn1cc(C(=O)O)c(=O)c2cc(F)c(N3CCNCC3)cc21 [Norfloxacin] | 0.376 |
| CN1[C@@H]2CC[C@H]1C[C@@H](OC(c1ccccc1)c1ccccc1)C2 [Benztropine Mesylate] | -0.262 |
| COC(=O)C1=C(C)NC(C)=C(C(=O)OCCCN2CCC(c3ccccc3)(c3ccccc3)CC2)[C@H]1c1cccc([N+](=O)[O-])c1 [Niguldipine] | 2.46 |
| CCCCC[C@H](O)/C=C/[C@@H]1[C@@H](CC(=O)CCCCC(=O)O)[C@@H](O)C[C@H]1O [6-Keto-prostaglandin F1a] | 0.823 |
| COC(=O)[C@@H]1[C@H]2C[C@H]3c4[nH]c5ccccc5c4CCN3C[C@@H]2CC[C@@H]1O [Yohimbine] | -0.0829 |
| Cc1c2oc3c(C)ccc(C(=O)N[C@@H]4C(=O)N[C@H](C(C)C)C(=O)N5CCC[C@H]5C(=O)N(C)CC(=O)N(C)[C@@H](C(C)C)C(=O)O[C@@H]4C)c3nc-2c(C(=O)N[C@@H]2C(=O)N[C@H](C(C)C)C(=O)N3CCC[C@H]3C(=O)N(C)CC(=O)N(C)[C@@H](C(C)C)C(=O)O[C@@H]2C)c(N)c1=O [Actinomycin D] | -6.35 (active) |
| CCC[C@@H]1C[C@@H](C(=O)N[C@@H]([C@H]2O[C@H](SC)[C@H](O)[C@@H](O)[C@H]2O)[C@@H](C)O)N(C)C1 | -0.0208 |
| Cc1ccccc1C(=O)Nc1ccc(C(=O)N2CCCC(O)c3cc(Cl)ccc32)c(C)c1 (stereo not drawn) [Tolvaptan] | 0.0389 |
| CN(C)CCOC(=O)C(c1ccccc1)C1(O)CCCC1 (stereo not drawn) [Cyclopentolate] | -1.07 |
| CCCCC(=O)N(Cc1ccc(-c2ccccc2-c2nnn[nH]2)cc1)[C@H](C(=O)O)C(C)C [Valsartan] | 0.00591 |
| C=CC[N+]1([C@H]2C[C@H]3[C@@H]4CC[C@H]5C[C@H](O)[C@@H](N6CCOCC6)C[C@]5(C)[C@H]4CC[C@]3(C)[C@H]2OC(C)=O)CCCC1 [Rocuronium Bromide] | -0.874 |
| CC(=O)O[C@@]12CO[C@@H]1C[C@H](O)[C@@]1(C)C(=O)[C@H](O)C3=C(C)[C@@H](OC(=O)[C@H](O)[C@@H](NC(=O)OC(C)(C)C)c4ccccc4)C[C@@](O)([C@@H](OC(=O)c4ccccc4)[C@H]21)C3(C)C [Docetaxel (Taxotere)] | -0.196 |
| Nc1nc2[nH]cnc2c(=S)[nH]1 [Thioguanine (6-Thioguanine)] | -3.61 (active) |
| O=C(O)c1ccc2c3c1cccc3c(=O)n1c3ccccc3nc21 [STO-609-acetic acid] | -1.59 |
| CCCCCC#CCC#CCC#CCC#CCCCC(=O)O [5,8,11,14-Eicosatetraynoic acid] | -0.86 |
| COCCc1ccc(OCC(O)CNC(C)C)cc1 (stereo not drawn) [Metoprolol Tartrate] | -0.751 |
| Cc1ccc(C(=O)c2cc(O)c(O)c([N+](=O)[O-])c2)cc1 [Tolcapone] | -1.19 |
| CC(C)(Oc1ccc(CCNC(=O)c2ccc(Cl)cc2)cc1)C(=O)O [bezafibrate] | 0.066 |
| CC(C)[C@@H](O)CC[C@@H](C)[C@H]1CC[C@H]2[C@@H]3CC=C4C[C@@H](O)CC[C@]4(C)[C@H]3CC[C@]12C [24(S)-hydroxycholesterol] | -0.91 |
| CN1CCN(C(c2ccccc2)c2ccc(Cl)cc2)CC1 (stereo not drawn) | 0.624 |
| CCCCC/C=C\C/C=C\C/C=C\CCCCC(=O)O [Gamma-linolenic acid (18:3 n-6)] | -0.329 |
| CC(=O)NCCCS(=O)(=O)O [Acamprosate] | 1.03 |
| CCN(CC)CC#CCOC(=O)C(O)(c1ccccc1)C1CCCCC1 (stereo not drawn) [Oxybutynin Chloride] | -0.438 |
| CN(C)CCOC(c1ccc(Cl)cc1)c1ccccn1 (stereo not drawn) [Carbinoxamine Maleate] | 0.56 |
| C[C@H](CS)C(=O)N1CCC[C@H]1C(=O)O [Captopril] | -0.131 |
| COC(=O)Nc1nc2cc(C(=O)c3cccs3)ccc2[nH]1 [Nocodazole] | -0.638 |
| CCC[C@H](N[C@H]1CCc2cc(F)cc(F)c2C1)C(=O)Nc1cn(C(C)(C)CNCC(C)(C)C)cn1 | -0.158 |
